In all, about 33,000 sequences were measured (“E-score (-0.5 to 0.5)”: median about -0.016, highest 2% from about 0.3 on). Many of the other results were omitted from the sample, so the highest values are more common in it than they were.
Target: T1, Yer184c (UniProt P39961)
T1 sequence: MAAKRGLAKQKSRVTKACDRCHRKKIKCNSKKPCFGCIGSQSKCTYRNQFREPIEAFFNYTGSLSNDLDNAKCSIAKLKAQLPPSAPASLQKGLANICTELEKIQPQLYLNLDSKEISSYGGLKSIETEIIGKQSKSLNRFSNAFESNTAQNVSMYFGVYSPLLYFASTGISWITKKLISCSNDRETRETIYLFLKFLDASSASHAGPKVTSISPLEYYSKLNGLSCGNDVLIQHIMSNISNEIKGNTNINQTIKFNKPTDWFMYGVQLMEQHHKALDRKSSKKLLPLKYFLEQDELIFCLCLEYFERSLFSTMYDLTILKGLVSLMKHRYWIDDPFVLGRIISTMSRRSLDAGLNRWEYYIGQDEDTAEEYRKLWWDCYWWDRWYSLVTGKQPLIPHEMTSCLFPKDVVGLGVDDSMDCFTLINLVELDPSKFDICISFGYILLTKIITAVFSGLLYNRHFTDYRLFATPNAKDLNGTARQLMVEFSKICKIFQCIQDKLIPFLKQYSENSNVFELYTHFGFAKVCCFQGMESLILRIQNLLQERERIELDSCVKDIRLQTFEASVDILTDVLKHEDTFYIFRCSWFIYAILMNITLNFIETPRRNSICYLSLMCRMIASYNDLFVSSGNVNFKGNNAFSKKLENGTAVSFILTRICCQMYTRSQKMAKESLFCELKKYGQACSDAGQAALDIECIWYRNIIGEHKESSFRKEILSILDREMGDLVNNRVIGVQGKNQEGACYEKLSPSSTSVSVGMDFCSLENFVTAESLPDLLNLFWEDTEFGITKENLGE
Assay: PBM E-score (8-mer binding enrichment) (E-score (-0.5 to 0.5)); higher = stronger / more preferred TF binding
Conditions: protein concentration: 100 nM; construct: GST-full length
Method in brief: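 Using PURExpress in vitro transcription/translation, GST-tagged yeast transcription factors were made in full-length or DNA-binding-domain form. These were applied at about 100-200 nM to double-stranded universal all-10-mer Agilent arrays, and bound protein was detected with fluorescent anti-GST. Scans were normalised with masliner before the Universal PBM Analysis Suite assigned E-scores to ungapped eight-base words pooled with their reverse complements.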

Row | Sequence | PBM E-score
1 | ACGCCGAC | 0.198
2 | GGAGTACC | -0.219
3 | CAGCGGCG | 0.0785
4 | ATTTCTTC | 0.315
5 | CTGCCGTC | -0.066
6 | CGCCGGCC | 0.35
7 | ATGTTCCC | -0.107
8 | GACAAAAA | 0.333
9 | CCGGCTCG | 0.339
10 | GCGCCGTA | 0.247
11 | ATCGGATA | 0.369
12 | AGCCGCGC | 0.103
13 | GGGTAAAA | 0.143
14 | AATGCAAT | -0.256
15 | AAGGAAAC | 0.0646
16 | ACCCGGGC | 0.233
17 | AAGGCCCG | -0.093
18 | ACAGGCCC | -0.349
19 | TTACGCAA | 0.0884
20 | GCTGTTTA | 0.141
21 | GGTCGGAA | 0.225
22 | AGCCGAGC | 0.318

Row | Sequence | PBM E-score
23 | CACTCGGG | 0.0303
24 | GCCCCGGA | 0.234
25 | AGAGCTTA | 0.0135
26 | AATGCCAT | 0.055
27 | TCTGCGAA | -0.186
28 | ATTCCGCG | 0.242
29 | GGTATCAA | -0.0802
30 | ATTGAGTA | 0.191
31 | GCCGGGGA | 0.0977
32 | AATGTCCG | 0.283
33 | ACTGTTGA | -0.0706
34 | CCCGGCCG | 0.371
35 | AATATTCC | 0.342
36 | ACCTCAAA | 0.137
37 | CCTATCGA | -0.107
38 | TACAATAA | 0.14
39 | AACAATAT | 0.352
40 | AACAATAC | 0.0929
41 | AGGATGAA | -0.0513
42 | GGATTCGA | -0.0994
43 | AACATTCG | 0.00818
44 | GCCCAAGC | -0.0265

Row | Sequence | PBM E-score
45 | CCATACCA | -0.145
46 | CGCATGAG | -0.284
47 | GCCGAACC | 0.323
48 | ATTGTGAG | 0.09
49 | AAACTAGC | -0.093
50 | ATTGTTCG | 0.346
51 | CGTTCCGA | 0.236
52 | AGAATTTA | 0.121
53 | AAAATTAG | 0.227
54 | TAGGATCA | -0.0016
55 | AAGGCCGC | 0.051
56 | CCGGAAAG | 0.312
57 | GGGGCCGA | -0.192
58 | AGCCGGAA | 0.423
59 | AAGATACC | 0.187
60 | ATTATCCC | 0.0672
61 | AGTCGGAA | 0.245
62 | GTCCGAAA | 0.316
63 | GCGCCGCC | 0.122
64 | TCCCGAGA | 0.305
65 | CGGGCTAC | 0.00991
66 | GCCGAATA | 0.361

Row | Sequence | PBM E-score
67 | GGTCCGTA | 0.178
68 | CTGCCGAC | 0.0291
69 | CGGTACCA | 0.0778
70 | CGCGGAGC | 0.171
71 | CGTAAGCA | -0.252
72 | ATACACGG | 0.047
73 | ATTCCGAA | 0.388
74 | TGAGCACA | 0.0117
75 | AATCTTAG | 0.124
76 | CTCACCCA | -0.0925
77 | ACCTTGAG | -0.0404
78 | CACGGACC | 0.192
79 | CGAATGCA | 0.0594
80 | GATCTGTA | -0.0435
81 | AAGTTCCT | 0.0951
82 | ATCTCTTC | 0.0858
83 | TCACGGCA | 0.096
84 | GCCAAAAA | 0.234
85 | CCCGGCAC | 0.0863
86 | GCATCGGA | 0.307

— the supplement of paper PMC3334620
